Bioassay records: PubChem, several laboratories
TPT1 inh: C. albicans TPT1 enzyme inhibition | recombinant caTPT1, FP RNA substrate dephosphorylation | inhibition, % at 5 µM | 300,000 compounds, 0.81% hits | AID 1962;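 active = inhibition above the mean of all tested compounds plus 3 SD, set per screening campaign, cut at about 24% in these data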;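 also: plate controls were DMSO alone for no effect and ferristatin control at 100 nM for full effect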
IDE inh: inhibitors of human insulin-degrading enzyme in cells; HEK cells, FAbetaB cleavage, fluorescence polarization; inhibition, % at 5.59 µM; P14735; 320,000 compounds, 0.41% hits;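 active = percent inhibition above the average of all tested compounds plus 3 SD, set per screening campaign, cut at about 16% in these data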;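 also: IDE supplied by intact live HEK cells; FP after avidin binding of uncleaved biotin substrate so inhibition keeps polarization high; 0% = DMSO wells and 100% = 60 µM reference IDE inhibitor Ii1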
Calb FLC: affects C. albicans growth with fluconazole; growth inhibition, % (test concentration not listed); 300,000 compounds, 0.57% hits; AID 1979; C. albicans CaCi-2 (fluconazole-resistant clinical isolate) + fluconazole, Alamar Blue growth, 48 h;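 active = growth inhibition above about 58% in most replicates, limit read from the data, passing the limit was not always enough; inconclusive = exactly half the replicates above a set limit; inactive = most replicates below a set limit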;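 also: all wells also contain fluconazole at 8 µg/ml as a sub-toxic cotreatment; 0% = median of DMSO wells and 100% = median of geldanamycin control wells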
Rpn11 inh: inhibitors of human proteasome Rpn11. O00487. human 26S proteasome, Ub4-pepOG fluorescence polarization; 20S core pre-blocked with epoxomicin. inhibition, % at 20 µM. 360,000 compounds, 0.59% hits. AID 588493;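 active = inhibition at 20 µM, scaled to each plate's controls, above about 33%, limit read from the data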
Rin1 Abl inh: human Rin1-Abl interaction inhibition. AID 588664. P00519+Q13671. TR-FRET Rin1/Abl binding, biochemical. inhibition, % at 7.35 µM. 360,000 compounds, 0.4% hits; in the data active = inhibition above about 5%, passing the limit was not always enough
IDE act: activators of human insulin-degrading enzyme in cells. HEK cells, FAbeta-B cleavage, fluorescence polarization; 0% vehicle, 100% cell-free pure enzyme wells. 340,000 compounds, 0.073% hits. P14735. activation, % at 5.96 µM. AID 493087;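 active = activation above the mean of all tested compounds plus 3 SD, set per screening campaign, cut at about 17% in these data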
Rpn11 inh conf: confirmation of human proteasome Rpn11 inhibitors; inhibition, % at 20 µM; shares compounds with Rpn11 inh; purified human 26S proteasome, Ub4-pepOG fluorescence polarization; proteasome pretreated with epoxomicin; 1,900 compounds, 29% hits
MMP-2 inh: MMP-2 (human) inhibition counter-screen. shares compounds with Rpn11 inh. recombinant MMP-2, FRET peptide cleavage fluorescence. inhibition, % at 20 µM. 1,900 compounds, 4% hits. AID 602330;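 also: human MMP-2 activated beforehand with APMA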
Target sequence (P08253 whole entry, looked up): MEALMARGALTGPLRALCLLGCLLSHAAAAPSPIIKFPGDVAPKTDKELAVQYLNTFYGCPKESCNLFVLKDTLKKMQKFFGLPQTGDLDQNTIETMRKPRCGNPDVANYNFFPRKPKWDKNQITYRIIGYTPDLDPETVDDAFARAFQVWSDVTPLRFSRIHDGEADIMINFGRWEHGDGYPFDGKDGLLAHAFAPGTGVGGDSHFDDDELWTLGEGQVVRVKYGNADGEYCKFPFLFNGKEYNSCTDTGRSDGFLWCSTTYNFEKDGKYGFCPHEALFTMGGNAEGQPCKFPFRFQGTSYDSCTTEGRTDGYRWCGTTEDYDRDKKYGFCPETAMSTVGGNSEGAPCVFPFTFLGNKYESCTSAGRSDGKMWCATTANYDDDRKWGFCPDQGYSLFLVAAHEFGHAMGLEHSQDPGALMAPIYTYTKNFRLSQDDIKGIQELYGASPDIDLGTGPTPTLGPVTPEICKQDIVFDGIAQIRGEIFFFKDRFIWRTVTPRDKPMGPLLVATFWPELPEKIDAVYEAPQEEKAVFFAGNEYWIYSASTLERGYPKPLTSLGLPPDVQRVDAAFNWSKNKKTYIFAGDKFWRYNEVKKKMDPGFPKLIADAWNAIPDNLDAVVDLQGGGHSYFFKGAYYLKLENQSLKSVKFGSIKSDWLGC
Thrombin FP: thrombin (bovine) inhibition counter-screen; shares compounds with Rpn11 inh; bovine thrombin cleavage of Ub4-pepOG, fluorescence polarization; inhibition, % at 20 µM; 1,900 compounds, 13% hits;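 active = mean inhibition at least 40% at 20 µM, or signal 3 deviations below plate average, so some actives read negative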;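 also: plate controls were thrombin with DMSO for no effect and buffer wells lacking thrombin for full effect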
Active calls of the source: *; ? = inconclusive; . = no result given; + = active, no number. Most compounds without a hit are left out; they make up all but 2.3% or so of the library. Rule as the data show it, unless noted: active = inhibition above about 40%; inactive = the rest.

SMILES	TPT1 inh	IDE inh	Calb FLC	Rpn11 inh	Rin1 Abl inh	IDE act	Rpn11 inh conf	MMP-2 inh	Thrombin FP
CN(CC(=O)Nc1ccc(Cl)c(Cl)c1)CC(=O)N1CCCCCC1	.	.	.	-8	3	.	.	.	.
CCN(CC)c1nc2cc(C)ccc2cc1/C=C(\C#N)C(N)=O	12	4	30	49*	-9	-8	15	11	10
Cc1nn(C)c(C)c1C1Nc2ccccc2C(=O)N1O (stereo not drawn)	0	-1	9	-3	3	2	.	.	.
COc1ccc(/C=C2/Sc3ccc(C(=O)NCCN4CCCCCC4)cc3NC2=O)cc1	-2	3	-11	70*	-7	8	8	-40	-2
CCCSc1nnc(CN2CCOCC2)n1C	0	4	-13	122*	-4	5	-12	-49	-18
Cc1cc2oc(=O)cc(CN3CCCCCCC3)c2cc1Cl	.	.	.	5	2	.	.	.	.
Cc1cc2nc(CO)[nH]c2cc1C	-2	2	6	0	-1	2	.	.	.
CCOC(=O)c1cc2c(c(CSc3nc4ccccc4c(=O)n3Cc3ccco3)c1)OCOC2	3	0	5	52*	-2	-4	12	4	1
CCC(CC)c1nc2cc(OC)c(OC)cc2c(=O)o1	6	3	-2	+	-1	7	-17	-17	3
Cc1ccc(S(=O)(=O)Nc2ccccc2-c2ccccc2)cc1	-1	1	10	33*	-2	2	-25	13	-14
O=C(CSc1nnc2c(n1)[nH]c1ccc(F)cc12)OCc1ccccc1	-4	5	3	89*	2	2	-5	7	-10
O=C(CSc1cccc2cccnc12)N1CCCC1	0	-1	2	71*	-2	0	35	-18	-16
C=CCNC(=O)/C(C#N)=C/c1c(N(Cc2ccccc2)Cc2ccccc2)nc2ccccn2c1=O	0	-4	-2	46*	-4	1	19	21	12
CCOc1ccc(NC(=O)COc2cccc3cccnc23)cc1S(=O)(=O)N1CCCC1	.	.	.	2	-1	.	.	.	.
O=C(CN1C(=O)S/C(=C\c2ccc(-c3cc(C(=O)O)ccc3Cl)o2)C1=O)Nc1ccc2c(c1)OCO2	.	.	12	169*	4	1	34	4	21
O=C(NC1CCCCC1)c1cccc2c1C(=O)c1ccc(N3CCC(Cc4ccccc4)CC3)cc1S2(=O)=O	.	6	.	-70	-2	-8	.	.	.
Cc1ccccc1C(=O)c1cccn1CC(=O)NCCCc1ccccc1	-3	0	-3	4	4	0	.	.	.
OC(c1ccco1)c1nc(-c2ccc(F)c(Cl)c2)cs1 (stereo not drawn)	.	.	.	12	-3	.	.	.	.
Cc1cccc(C(=O)Nc2ccc(N3CCN(c4ccc(C(F)(F)F)cn4)CC3)nc2)c1	-1	5	-2	46*	1	-7	-9	-39	4
COc1ccccc1NS(=O)(=O)c1cc(C(=O)NCC(C)(C)N2CCOCC2)ccc1C	0	7	3	-2	2	1	.	.	.
CC(C)Cn1c(SCC(=O)Nc2cc(Cl)c(Cl)cc2Cl)nc(O)cc1=O	10	3	-1	12	5	4	.	.	.
C=CCn1c2ccccc2c2nnc(SCC(N)=O)nc21	0	2	-8	45*	1	0	-4	-30	-1
Cc1cc(C)nc(NC(=O)NC(=O)c2ccccc2)n1	-4	-2	1	4	0	2	.	.	.
O=C(NCc1ccco1)C1CC(O)CN1C(=O)Nc1ccccc1 (stereo not drawn)	-3	5	0	5	1	3	.	.	.
COc1ccc([C@H]2C[C@H](O)[C@@H](n3cc(-c4ccc(F)cc4)nn3)CN2C(=O)c2cccs2)cc1	.	.	.	2	0	.	.	.	.
SMILES	TPT1 inh	IDE inh	Calb FLC	Rpn11 inh	Rin1 Abl inh	IDE act	Rpn11 inh conf	MMP-2 inh	Thrombin FP
CCOC(=O)c1sc(N2C(=O)C(O)=C(C(=O)c3ccco3)C2c2cccc(Cl)c2)nc1C (stereo not drawn)	8	3	71	55*	-4	0	15	39	5
Cc1nn(C)c(Cl)c1CN1CCC(CO)(CCOc2ccccc2)CC1	0	-2	-2	2	1	3	.	.	.
C/C(=N\Nc1ccc(C#N)cc1[N+](=O)[O-])c1ccc(C)o1	-3	7	-40	64*	2	.	-9	-26	-16
COc1cc(/C=C2/CCCC(C(=O)C(F)(F)F)=C2O)ccc1O	19	3	1	12	-2	0	.	.	.
Cc1cc(Cl)ccc1Oc1ccccc1C(=O)CC#N	4	7	22	56*	4	1	28	22	25
O=[N+]([O-])c1cccc(-c2cn3nc(-c4ccccc4)c(-c4ccccc4)nc3n2)c1	2	8	-8	-21	-1	1	.	.	.
Cc1ccc(-c2ccc(S(=O)(=O)N3CC(C)OC(C)C3)cc2)cc1 (stereo not drawn)	-1	9	-3	64*	-3	2	-8	-2	-1
CCOC(=O)c1ccc(Nc2cnc3ccccc3n2)cc1	-2	11	-26	-13	1	-3	.	.	.
Cn1c(N)c(C(=O)COC(=O)c2cc(C3CC3)nc3ccccc23)c(=O)n(Cc2ccccc2)c1=O	16	1	17	41*	3	-1	29	-15	6
CC1CC(C)CN(C(=O)COC(=O)CCC(=O)c2cccs2)C1 (stereo not drawn)	.	8	.	0	-2	8	.	.	.
O=C(Nn1cnnc1)c1ccc(Br)s1	-2	4	-4	51*	-6	0	-11	2	-9
O=C(NC(=S)Nc1cccc(NC(=S)NC(=O)c2ccccc2)c1)c1ccccc1	.	.	.	40*	1	-6	27	49*	-10
O=C(N/N=C/c1ccncc1)c1cccc(S(=O)(=O)Nc2ccc(Cl)cc2)c1	-1	5	9	106*	-1	6	139*	46*	12
COC(=O)c1ccc2c(c1)NC(=O)C(N(CC(C)C)CC(C)C)S2 (stereo not drawn)	1	-1	-9	48*	1	1	17	-30	10
O=C(CS(=O)(=O)c1ccccc1)Nc1nnc(Cc2ccccc2)s1	-2	-5	-2	10	-4	6	.	.	.
O=C(COc1ccccc1)Nc1nccs1	2	5	0	-3	2	1	.	.	.
